Here are results for 15 targets from the supplement of paper PMC10849652.

Of roughly 7,900 targets only a part is listed; those with a hit were picked by preference. About 0.6% of all pairs of compound and target were hits. Values without a mark were called inactive.

Assay in all cases: log2 fold change, soluble protein after heating vs DMSO (PISA); higher = thermal stabilisation; K562 cells, 10 uM, 30 min; active = over 0.2 and 3.5 SD of the protein, either way, in both replicates (recomputed)
Compound in test [1]: CN1CCN(CCOc2cc(OC3CCOCC3)c3c(Nc4c(Cl)ccc5c4OCO5)ncnc3c2)CC1 [saracatinib]
Put shortly: (§1)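 K562 cells at 2×10^6 cells/mL were given 10 μM compound for 30 min. Aliquots then went through 3 min of heating across 48°C-58°C, were pooled, and were extracted in PBS with 0.5% NP-40 at 4°C, and the supernatant after 21,000xg for 90 min was quantified by TMTpro 16plex LC-MS/MS with channel sums equalised. Thermal stability relative to control samples, from duplicates, is given as log2 fold change.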

Compound in test [2]: CN1CCN(c2nc(C3=C(c4c[nH]c5ccccc45)C(=O)NC3=O)c3ccccc3n2)CC1 [sotrastaurin]
In outline:
as §1

Compound in test [3]: CN1CC[C@H](c2c(O)cc(O)c3c(=O)cc(-c4ccccc4Cl)oc23)[C@H](O)C1 [alvocidib]
In outline:
as §1

Compound in test [4]: CN1CCc2c(c3ccccc3n2Cc2ccc(C(=O)NO)cc2)C1 [Tubastatin A]
Put shortly:
as §1

Compound in test [5]: CNC(=O)C1=CC=CC=C1NC2=NC(=NC=C2Cl)NC3=C(C=C(C=C3)N4CCOCC4)OC
In outline:
as §1

Compound in test [6]: CNC(=O)c1ccc(Nc2ncc(C(F)(F)F)c(NCc3nccnc3N(C)S(C)(=O)=O)n2)cc1 [defactinib]
Put shortly:
as §1

Compound in test [7]: CNCc1ccc(-c2[nH]c3cc(F)cc4c3c2CCNC4=O)cc1 [rucaparib]
Put shortly:
as §1

Compound in test [8]: CNc1nc(-c2ccc3c(N)n[nH]c3c2)cc(N2C[C@@H](C(=O)NC3CCCCC3)CC[C@H]2C)n1
Put shortly: as §1

Compound in test [9]: COC(=O)N[C@@H](C)CNc1nccc(-c2cn(C(C)C)nc2-c2cc(Cl)cc(NS(C)(=O)=O)c2F)n1 [encorafenib]
Put shortly:
as §1

Compound in test [10]: COC(=O)[C@H](CCSC)NC(=O)C1=C(C=C(C=C1)NC[C@H](CS)N)C2=CC=CC=C2
In outline:
as §1

Chain of UniProt Q8IWA5 (Q8IWA5 whole entry, looked up): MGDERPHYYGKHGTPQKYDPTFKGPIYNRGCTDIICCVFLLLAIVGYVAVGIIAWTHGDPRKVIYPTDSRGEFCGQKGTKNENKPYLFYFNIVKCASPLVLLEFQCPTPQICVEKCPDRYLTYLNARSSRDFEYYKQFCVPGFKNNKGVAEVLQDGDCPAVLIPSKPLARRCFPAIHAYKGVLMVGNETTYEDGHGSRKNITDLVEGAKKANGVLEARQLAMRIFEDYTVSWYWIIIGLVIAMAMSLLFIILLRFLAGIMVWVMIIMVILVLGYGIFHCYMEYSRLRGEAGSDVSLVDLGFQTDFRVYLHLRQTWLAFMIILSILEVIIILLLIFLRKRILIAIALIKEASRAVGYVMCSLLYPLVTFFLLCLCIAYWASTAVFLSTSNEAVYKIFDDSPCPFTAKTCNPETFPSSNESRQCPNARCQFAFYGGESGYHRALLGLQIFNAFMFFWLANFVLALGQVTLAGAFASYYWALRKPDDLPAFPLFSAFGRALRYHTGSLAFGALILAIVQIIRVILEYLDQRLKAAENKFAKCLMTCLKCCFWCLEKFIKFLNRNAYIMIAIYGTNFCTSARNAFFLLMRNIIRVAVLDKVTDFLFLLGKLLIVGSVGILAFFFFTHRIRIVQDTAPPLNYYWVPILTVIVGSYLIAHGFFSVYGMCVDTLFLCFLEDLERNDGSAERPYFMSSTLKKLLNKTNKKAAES
Chain of UniProt Q6XR72 (Q6XR72 whole entry, looked up): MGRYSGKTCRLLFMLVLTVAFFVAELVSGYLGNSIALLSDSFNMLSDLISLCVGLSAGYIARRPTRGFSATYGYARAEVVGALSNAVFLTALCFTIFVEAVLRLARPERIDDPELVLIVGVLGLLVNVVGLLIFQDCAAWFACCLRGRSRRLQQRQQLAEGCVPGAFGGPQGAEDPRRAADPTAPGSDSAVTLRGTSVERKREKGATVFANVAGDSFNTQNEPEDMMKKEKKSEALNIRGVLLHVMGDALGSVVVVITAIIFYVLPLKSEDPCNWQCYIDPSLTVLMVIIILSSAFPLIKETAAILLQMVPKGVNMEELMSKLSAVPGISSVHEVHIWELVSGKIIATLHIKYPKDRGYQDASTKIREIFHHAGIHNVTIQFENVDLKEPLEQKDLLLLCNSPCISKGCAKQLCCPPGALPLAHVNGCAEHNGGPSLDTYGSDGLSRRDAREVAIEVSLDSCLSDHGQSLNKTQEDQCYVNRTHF
Chain of UniProt Q9UH99 (Q9UH99 whole entry, looked up): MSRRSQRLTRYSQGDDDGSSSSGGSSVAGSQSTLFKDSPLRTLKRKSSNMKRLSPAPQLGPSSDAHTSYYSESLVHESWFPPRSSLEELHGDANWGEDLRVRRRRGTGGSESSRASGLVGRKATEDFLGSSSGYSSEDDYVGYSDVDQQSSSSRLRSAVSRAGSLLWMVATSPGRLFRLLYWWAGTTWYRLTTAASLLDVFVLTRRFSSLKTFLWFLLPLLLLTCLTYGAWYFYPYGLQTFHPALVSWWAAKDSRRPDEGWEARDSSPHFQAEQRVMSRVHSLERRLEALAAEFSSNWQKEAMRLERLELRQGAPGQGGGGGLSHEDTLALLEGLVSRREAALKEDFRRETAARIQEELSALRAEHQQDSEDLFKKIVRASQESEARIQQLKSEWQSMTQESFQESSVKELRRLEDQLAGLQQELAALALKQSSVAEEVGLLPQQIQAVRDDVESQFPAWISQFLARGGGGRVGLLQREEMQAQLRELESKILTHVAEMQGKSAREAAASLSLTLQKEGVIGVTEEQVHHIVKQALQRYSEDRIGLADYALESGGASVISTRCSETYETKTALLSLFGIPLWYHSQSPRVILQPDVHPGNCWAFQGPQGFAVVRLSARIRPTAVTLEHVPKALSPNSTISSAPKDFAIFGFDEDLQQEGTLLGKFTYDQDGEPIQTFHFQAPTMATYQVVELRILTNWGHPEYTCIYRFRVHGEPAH
Chain of UniProt Q9P289 (Q9P289 whole entry, looked up): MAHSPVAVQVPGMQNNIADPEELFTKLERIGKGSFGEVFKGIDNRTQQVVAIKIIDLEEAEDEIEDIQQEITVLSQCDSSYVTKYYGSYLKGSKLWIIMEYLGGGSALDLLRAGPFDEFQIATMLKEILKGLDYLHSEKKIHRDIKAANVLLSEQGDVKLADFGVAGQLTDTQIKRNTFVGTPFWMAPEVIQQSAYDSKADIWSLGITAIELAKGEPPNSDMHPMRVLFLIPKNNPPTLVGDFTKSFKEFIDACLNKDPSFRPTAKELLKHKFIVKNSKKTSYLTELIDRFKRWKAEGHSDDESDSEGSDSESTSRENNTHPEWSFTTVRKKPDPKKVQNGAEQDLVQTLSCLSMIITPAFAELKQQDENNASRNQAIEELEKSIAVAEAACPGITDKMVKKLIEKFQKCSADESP
Chain of UniProt Q9Y5M8 (Q9Y5M8 whole entry, looked up): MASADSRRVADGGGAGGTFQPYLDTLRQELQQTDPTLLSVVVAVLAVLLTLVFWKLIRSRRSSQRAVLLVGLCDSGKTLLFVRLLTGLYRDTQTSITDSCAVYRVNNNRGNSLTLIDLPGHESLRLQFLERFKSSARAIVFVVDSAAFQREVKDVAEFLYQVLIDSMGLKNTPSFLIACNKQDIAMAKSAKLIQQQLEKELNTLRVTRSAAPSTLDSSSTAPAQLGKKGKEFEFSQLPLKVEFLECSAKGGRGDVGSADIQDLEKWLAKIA
Chain of UniProt Q13586 (Q13586 whole entry, looked up): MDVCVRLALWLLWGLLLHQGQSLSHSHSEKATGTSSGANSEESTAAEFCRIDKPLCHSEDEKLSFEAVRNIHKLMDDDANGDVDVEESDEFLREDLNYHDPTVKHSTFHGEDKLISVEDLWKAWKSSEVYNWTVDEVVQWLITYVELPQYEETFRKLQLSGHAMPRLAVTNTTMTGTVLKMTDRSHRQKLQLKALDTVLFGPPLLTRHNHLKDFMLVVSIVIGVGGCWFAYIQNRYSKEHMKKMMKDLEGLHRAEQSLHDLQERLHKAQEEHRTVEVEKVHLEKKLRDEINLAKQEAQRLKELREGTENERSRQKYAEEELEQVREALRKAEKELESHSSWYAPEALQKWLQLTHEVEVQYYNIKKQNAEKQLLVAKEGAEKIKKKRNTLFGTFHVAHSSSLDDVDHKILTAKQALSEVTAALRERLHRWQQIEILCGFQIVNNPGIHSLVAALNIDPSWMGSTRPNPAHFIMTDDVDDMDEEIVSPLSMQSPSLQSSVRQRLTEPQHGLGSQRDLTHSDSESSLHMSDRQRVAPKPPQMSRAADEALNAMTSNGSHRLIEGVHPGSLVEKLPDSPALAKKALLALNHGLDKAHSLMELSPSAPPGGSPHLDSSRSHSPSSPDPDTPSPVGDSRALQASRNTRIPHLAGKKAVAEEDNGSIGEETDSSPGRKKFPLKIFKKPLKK
Chain of UniProt P05455 (P05455 whole entry, looked up): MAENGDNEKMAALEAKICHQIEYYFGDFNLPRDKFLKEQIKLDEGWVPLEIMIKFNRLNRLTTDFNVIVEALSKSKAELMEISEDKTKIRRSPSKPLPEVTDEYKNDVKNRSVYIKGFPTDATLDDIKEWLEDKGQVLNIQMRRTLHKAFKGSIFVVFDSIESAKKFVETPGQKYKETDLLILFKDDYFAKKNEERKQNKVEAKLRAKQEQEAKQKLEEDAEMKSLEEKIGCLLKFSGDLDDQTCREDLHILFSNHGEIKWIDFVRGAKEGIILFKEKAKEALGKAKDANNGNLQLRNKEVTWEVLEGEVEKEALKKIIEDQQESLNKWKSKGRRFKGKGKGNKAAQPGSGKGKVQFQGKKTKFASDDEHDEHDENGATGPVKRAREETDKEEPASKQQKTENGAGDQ
Chain of UniProt Q9NYB0 (Q9NYB0 whole entry, looked up): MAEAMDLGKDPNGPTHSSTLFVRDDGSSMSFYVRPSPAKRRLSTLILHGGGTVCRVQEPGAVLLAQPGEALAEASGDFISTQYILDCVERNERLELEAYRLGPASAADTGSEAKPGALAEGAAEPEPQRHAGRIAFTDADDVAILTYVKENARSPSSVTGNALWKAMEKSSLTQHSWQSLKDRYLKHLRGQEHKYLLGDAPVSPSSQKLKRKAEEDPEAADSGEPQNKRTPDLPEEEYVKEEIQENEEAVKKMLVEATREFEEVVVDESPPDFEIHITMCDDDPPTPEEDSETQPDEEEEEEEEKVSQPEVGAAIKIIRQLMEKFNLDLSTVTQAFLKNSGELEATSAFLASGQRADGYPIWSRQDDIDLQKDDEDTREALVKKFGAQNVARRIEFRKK
Chain of UniProt Q8WU79 (Q8WU79 whole entry, looked up): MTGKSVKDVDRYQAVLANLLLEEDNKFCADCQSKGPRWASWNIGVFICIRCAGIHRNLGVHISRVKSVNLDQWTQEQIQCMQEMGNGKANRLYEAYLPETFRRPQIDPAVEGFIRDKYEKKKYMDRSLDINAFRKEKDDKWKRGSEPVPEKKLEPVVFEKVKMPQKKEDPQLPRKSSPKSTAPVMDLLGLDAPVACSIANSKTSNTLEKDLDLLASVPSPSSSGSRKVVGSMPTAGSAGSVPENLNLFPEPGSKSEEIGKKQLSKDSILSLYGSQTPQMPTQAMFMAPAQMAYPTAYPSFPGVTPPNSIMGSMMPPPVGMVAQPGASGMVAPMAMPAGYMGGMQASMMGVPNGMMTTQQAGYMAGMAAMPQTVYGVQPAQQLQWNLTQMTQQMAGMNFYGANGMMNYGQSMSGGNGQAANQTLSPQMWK
Chain of UniProt P04183 (P04183 whole entry, looked up): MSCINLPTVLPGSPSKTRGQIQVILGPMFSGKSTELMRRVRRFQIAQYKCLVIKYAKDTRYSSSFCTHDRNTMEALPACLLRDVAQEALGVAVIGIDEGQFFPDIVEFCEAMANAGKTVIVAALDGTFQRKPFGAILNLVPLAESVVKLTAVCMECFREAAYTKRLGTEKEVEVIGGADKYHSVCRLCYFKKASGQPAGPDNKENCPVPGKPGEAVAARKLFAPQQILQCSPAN
Chain of UniProt Q9Y5J6 (Q9Y5J6 whole entry, looked up): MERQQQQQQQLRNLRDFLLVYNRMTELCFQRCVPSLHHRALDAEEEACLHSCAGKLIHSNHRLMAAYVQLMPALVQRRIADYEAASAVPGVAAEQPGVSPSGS

Regarding SUGP1 (UniProt Q8IWZ8), the log2 fold change in test [1] was 0.012; in test [2], -0.049; in test [3] it was -0.129; in test [4], 0.052; in [5], -0.043; in test [6] it was -0.124. Besides, the log2 fold change in [7] was -0.016; in test [8], -0.074; in test [9] it was -0.003; in [10], -0.02.

With SSB (UniProt P05455), the log2 fold change in test [1] is -0.001; in test [2], -0.158; in [3], -0.123; in test [4], 0.015; in test [5], 0.016; in test [6] it was -0.187. For the same target, the log2 fold change is -0.031 in test [7], -0.089 in [8], 0 in test [9] and 0.042 in [10].

TK1 (UniProt P04183): the log2 fold change in test [1] was 0.067; in [2] it was 0.036; in test [3], -0.028; in test [4], 0.034; in [5] it was -0.013; in test [6] it was -0.021. For the same target, the log2 fold change in [7] is -0.015; in [8], -0.003; in [9] it was -0.005; in test [10], 0.024.

Take TERF2IP (UniProt Q9NYB0): the log2 fold change in test [1] is 0.038; in test [2], -0.065; in test [3], -0.106; in test [4] it was 0.128; in test [5], 0.008; in test [6] it was -0.195. Also, the log2 fold change in [7] was -0.052; in test [8], -0.016; in test [9], -0.011; in test [10], -0.007.

On to SUN2 (UniProt Q9UH99), for which the log2 fold change in [1] was -0.029; in test [2] it was -0.09; in test [3], 0.015; in test [4] it was 0.053; in [5] it was -0.068; in [6] it was -0.05. Moreover, the log2 fold change in test [7] was 0.03; in test [8], -0.066; in test [9], 0.067; in [10], 0.023.

As for SMAP2 (UniProt Q8WU79), the log2 fold change was -0.047 in [1]; -0.052 in [2]; -0.057 in test [3]; 0.029 in test [4]; 0.107 in test [5]; -0.12 in [6]. Further, the log2 fold change is 0.114 in test [7], -0.026 in test [8], 0.087 in [9] and -0.043 in [10].

As for STK26 (UniProt Q9P289), the log2 fold change is -0.027 in test [1]; 0.009 in [2]; 0.018 in test [3]; -0.049 in [4]; -0.057 in test [5]; 0.067 in [6]. For the same target, the log2 fold change in [7] was -0.005; in test [8], -0.001; in test [9] it was 0.032; in [10], 0.054.

As to SPAG9 (UniProt O60271), the log2 fold change in test [1] is 0.014; in [2], -0.037; in [3], -0.047; in test [4], 0.003; in test [5] it was 0.02; in [6] it was -0.044. Also, the log2 fold change was 0.049 in [7], 0.034 in test [8], 0.023 in test [9] and -0.011 in [10].

For the target SLC44A2 isoform 2 (UniProt Q8IWA5), the log2 fold change in test [1] is 0.104; in test [2], 0.056; in test [3], -0.051; in [4], -0.053; in test [5], -0.055; in [6], -0.137. In addition, the log2 fold change in test [7] is -0.044; in test [8] it was 0.043; in [9], -0.125; in [10] it was 0.02.

Consider STIM1 (UniProt Q13586), for which the log2 fold change in test [1] is 0.003; in test [2] it was 0; in test [3] it was -0.075; in [4], -0.029; in test [5], -0.001; in test [6] it was -0.048. Moreover, the log2 fold change in test [7] was 0.011; in test [8] it was -0.047; in test [9] it was 0.052; in test [10], 0.032.

For SLC30A10 (UniProt Q6XR72), the log2 fold change in test [1] was -0.075; in test [2], 0.031; in test [3], -0.031; in test [4], 0.008; in test [5], -0.025; in [6] it was 0.012. Moreover, the log2 fold change in test [7] is -0.073; in test [8] it was -0.036; in test [9] it was 0.001; in test [10] it was -0.011.

With STEAP3 isoform 2 (UniProt Q658P3), the log2 fold change in test [1] is -0.02; in test [2] it was -0.027; in [3], -0.059; in test [4], -0.027; in test [5], -0.025; in test [6], -0.067. The log2 fold change was 0.055 in [7], -0.024 in [8], 0.012 in test [9] and 0.006 in [10].

Take SUCLG1 (UniProt P53597): the log2 fold change in test [1] is 0.042; in test [2] it was 0.019; in test [3], -0.028; in [4], -0.005; in [5] it was 0.015; in test [6] it was -0.057. For the same target, the log2 fold change in test [7] is 0.016; in test [8], -0.006; in test [9], -0.001; in test [10] it was 0.016.

On to TIMM10B (UniProt Q9Y5J6), for which the log2 fold change is -0.046 in test [1]; 0.074 in test [2]; -0.022 in test [3]; 0.109 in [4]; 0.484 (active) in test [5]; -0.074 in test [6]. For the same target, the log2 fold change in [7] was 0.017; in [8], -0.106; in [9], -0.022; in test [10] it was -0.117.

SRPRB (UniProt Q9Y5M8): the log2 fold change in test [1] is -0.03; in test [2] it was -0.036; in [3], 0.002; in test [4], 0.004; in test [5], 0.087; in test [6], 0.026. Also, the log2 fold change was 0.151 in test [7], 0.032 in [8], -0.013 in test [9] and -0.064 in [10].
